This is an account of results in PubChem BioAssay (NCATS).

SMILES strings stand for the structures. Results filed as inconclusive are left out. Activity calls are given as the source filed them. Calls follow the shape of the dose curve; as a rule, active = well fitted curve in the direction sought with a large enough effect; inconclusive = small, poorly fitted or top-dose-only effect, or another doubt; inactive = no such curve, though single readings can be large; an effect the other way counts as inactive or inconclusive.

Assay [1] can be described thus: Quantitative High-Throughput drug screen in 47 multiple myeloma cell lines against the NCATS MIPE library collection: Delta47_JCRB cell viability assay (AID 1918925; also: nearly all actives have a fitted effect of over 45% in size; also: potency is read from the fitted curve at half-maximal effect). The essentials:
(§1)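 CellTiter-Glo luminescence (ATP) after 48 h compound exposure, 37C/5% CO2; 500 cells/well; MIPE 4.0 approved/investigational drugs pinned in; DMSO = 100%, media only = 0% viability.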

The nature of assay [2]: Quantitative High-Throughput drug screen in 47 multiple myeloma cell lines against the NCATS MIPE library collection: EJM_DSMZ cell viability assay (AID 1918926; also: nearly all actives have a fitted effect of over 30% in size; also: potency is read from the fitted curve at half-maximal effect). Put shortly: as §1
The nature of assay [3]: Quantitative High-Throughput drug screen in 47 multiple myeloma cell lines against the NCATS MIPE library collection: ARP1_JJKsccF8 cell viability assay (AID 1918928; also: nearly all actives have a fitted effect of over 40% in size; also: potency is read from the fitted curve at half-maximal effect). The essentials: (§2)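 Luminescence from CellTiter-Glo, taken after 5 min at room temperature, reports cellular ATP as viability. Cells (500 per well) had been treated 48 h at 37 °C with MIPE 4.0 compounds, scaled between DMSO and medium-only controls.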

Assay [4] in a line: Quantitative High-Throughput drug screen in 47 multiple myeloma cell lines against the NCATS MIPE library collection: Karpas417_ECACC cell viability assay (AID 1918961). The settings on record: Karpas417 myeloma viability, CellTiter-Glo ATP luminescence, 48 h; viability (% of DMSO): at 45.8 µM (top of the series). The essentials: (§3)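 Myeloma cells (500 per well) were exposed to MIPE 4.0 compounds by pin transfer and incubated 48 hours at 37C, 5% CO2. Viability was read as ATP by CellTiter-Glo luminescence, normalised to DMSO (100%) and media-only (0%) wells.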
(ATP-based viability assays read luminescence as a measure of living cells.)

Assay [5] is described as follows: Quantitative High-Throughput drug screen in 47 multiple myeloma cell lines against the NCATS MIPE library collection: JIM3_ECACC cell viability assay (AID 1918963; also: nearly all actives have a fitted effect of over 35% in size; also: potency is read from the fitted curve at half-maximal effect). Put shortly: as §1
Assay [6] in a line: Quantitative High-Throughput drug screen in 47 multiple myeloma cell lines against the NCATS MIPE library collection: INA6_PLB cell viability assay (AID 1918965; also: potency is read from the fitted curve at half-maximal effect; nearly all actives have a fitted effect of over 55% in size). The essentials: as §3
Assay [7] in a line: Quantitative High-Throughput drug screen in 47 multiple myeloma cell lines against the NCATS MIPE library collection: JJN3_DSMZ cell viability assay (AID 1918966; also: nearly all actives have a fitted effect of over 50% in size; also: potency is read from the fitted curve at half-maximal effect). Put shortly: as §1
A short description of assay [8]: Quantitative High-Throughput drug screen in 47 multiple myeloma cell lines against the NCATS MIPE library collection: Karpas25_ECACC cell viability assay (AID 1918968; also: potency is read from the fitted curve at half-maximal effect; nearly all actives have a fitted effect of over 35% in size). Put shortly:
as §1

A short description of assay [9]: Quantitative High-Throughput drug screen in 47 multiple myeloma cell lines against the NCATS MIPE library collection: KMS20_JCRB cell viability assay (AID 1918973). Also: nearly all actives have a fitted effect of over 45% in size. Also: potency is read from the fitted curve at half-maximal effect. Put shortly:
as §1

A short description of assay [10]: Quantitative High-Throughput drug screen in 47 multiple myeloma cell lines against the NCATS MIPE library collection: KMM1_JCRB cell viability assay (AID 1918960). Also: nearly all actives have a fitted effect of over 30% in size. Also: potency is read from the fitted curve at half-maximal effect. The essentials: as §2
Assay [11] is described as follows: Quantitative High-Throughput drug screen in 47 multiple myeloma cell lines against the NCATS MIPE library collection: KHM11_PLB cell viability assay (AID 1918962). Also: nearly all actives have a fitted effect of over 35% in size. Also: potency is read from the fitted curve at half-maximal effect. Put shortly:
as §1

The nature of assay [12]: Quantitative High-Throughput drug screen in 47 multiple myeloma cell lines against the NCATS MIPE library collection: H1112_PLB cell viability assay (AID 1918967; also: nearly all actives have a fitted effect of over 30% in size; also: potency is read from the fitted curve at half-maximal effect). The essentials: as §1
Assay [13] can be described thus: Quantitative High-Throughput drug screen in 47 multiple myeloma cell lines against the NCATS MIPE library collection: KMS12BM_JCRB cell viability assay (AID 1918971). Also: potency is read from the fitted curve at half-maximal effect; nearly all actives have a fitted effect of over 35% in size. Put shortly: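 Relative luminescence from CellTiter-Glo served as the viability signal, referenced to DMSO-treated (100%) and cell-free medium (0%) controls. Treatment lasted 48 hours at 37C with 500 cells per well.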

A short description of assay [14]: Quantitative High-Throughput drug screen in 47 multiple myeloma cell lines against the NCATS MIPE library collection: KMS21BM_JCRB cell viability assay (AID 1918974). Also: potency is read from the fitted curve at half-maximal effect. As to conditions: ATP luminescence, 48 h; viability: at 45.8 µM (top of the series) unless noted. Put shortly:
as §1

Assay [15] in a line: Quantitative High-Throughput drug screen in 47 multiple myeloma cell lines against the NCATS MIPE library collection: KMS27_JCRB cell viability assay (AID 1918970). Also: nearly all actives have a fitted effect of over 30% in size. The essentials:
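Each line is seeded at 500 cells per well and treated with library compounds for 48 hours under 37 °C, 5% CO2. CellTiter-Glo is then added for 5 min at room temperature before median relative luminescence is recorded.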

A short description of assay [16]: Quantitative High-Throughput drug screen in 47 multiple myeloma cell lines against the NCATS MIPE library collection: Karpas620_DSMZ cell viability assay (AID 1918959). Also: nearly all actives have a fitted effect of over 30% in size. Also: potency is read from the fitted curve at half-maximal effect. The essentials:
as §1

A short description of assay [17]: Quantitative High-Throughput drug screen in 47 multiple myeloma cell lines against the NCATS MIPE library collection: JIM1_ECACC cell viability assay (AID 1918964). The essentials:
as §1

The nature of assay [18]: Quantitative High-Throughput drug screen in 47 multiple myeloma cell lines against the NCATS MIPE library collection: KMS12PE_JCRB cell viability assay (AID 1918972). Also: nearly all actives have a fitted effect of over 30% in size. Also: potency is read from the fitted curve at half-maximal effect. Put shortly:
as §3

Assay [19] can be described thus: Quantitative High-Throughput drug screen in 47 multiple myeloma cell lines against the NCATS MIPE library collection: ARD_JJKsccE7 cell viability assay (AID 1918929). Put shortly:
as §1

With `Nc1nc(NCCNc2ncc(-n3ccnc3)c(-c3ccc(Cl)cc3Cl)n2)ccc1[N+](=O)[O-]`, the Potency in assay [1] is 1480 nM (active); in assay [2] it was 16600 nM (active); in assay [3], 11800 nM (active); in assay [5], 5260 nM (active); in [6], 1180 nM (active); in assay [7], 6620 nM (active). In addition, the Potency is 1480 nM (active) in [8] and 9350 nM (active) in assay [9]. For the same compound, in assay [4], the Potency result was “inactive”.
On to `C=CCn1c(=O)c2cnc(Nc3ccc(N4CCN(C)CC4)cc3)nc2n1-c1cccc(C(C)(C)O)n1`, for which the Potency is 418 nM (active) in assay [1]; 1480 nM (active) in [2]; 1180 nM (active) in assay [3]; 332 nM (active) in [10]; 833 nM (active) in [11]; 590 nM (active) in assay [5]. For the same compound, the Potency in assay [7] is 743 nM (active); in assay [12], 469 nM (active); in [8] it was 332 nM (active); in assay [13], 526 nM (active); in assay [9], 8330 nM (active); in [14], 9350 nM (active).
As to `CNC(=O)c1c(F)cccc1Nc1nc(Nc2cc3c(cc2OC)CCN3C(=O)CN(C)C)nc2[nH]ccc12`, the Potency is 52.6 nM (active) in assay [1]; 209 nM (active) in [2]; 5260 nM (active) in assay [3]; 105 nM (active) in assay [5]; 5900 nM (active) in assay [6]; 6620 nM (active) in assay [7]. The Potency in assay [12] is 1870 nM (active); in [8], 93.5 nM (active); in [13] it was 14800 nM (active); in assay [9] it was 118 nM (active). The Potency result in [4] and in assay [15] was “inactive” throughout.
Turning to `CCOc1ccccc1OCCNC(C)Cc1ccc(OC)c(S(N)(=O)=O)c1` (configuration not stated), the Potency result in assay [1], in assay [2], in [3], in [16], in [10] and in assay [11] was “inactive” in each case. Also, the Potency entry in assay [5], in [17], in assay [7], in assay [12], in [18] and in assay [9] was “inactive” throughout.
For the compound `Cc1[nH]c2ccccc2c1CCNCc1ccc(C=CC(=O)NO)cc1`, the Potency in assay [1] is 52.6 nM (active); in [2], 148 nM (active); in assay [3] it was 41.8 nM (active); in assay [10], 52.6 nM (active); in assay [5] it was 235 nM (active); in assay [6], 13.2 nM (active). Moreover, the Potency is 93.5 nM (active) in [7], 105 nM (active) in assay [12], 59 nM (active) in [13] and 52.6 nM (active) in assay [18].
With `CCOc1cc2ncc(C#N)c(Nc3ccc(F)c(Cl)c3)c2cc1NC(=O)C=CCN(C)C`, the Potency in [1] is 6620 nM (active); in [2], 5900 nM (active); in assay [3], 1660 nM (active); in [5], 18700 nM (active); in assay [6] it was 526 nM (active); in assay [7], 9350 nM (active). For the same compound, the Potency in assay [12] was 5260 nM (active); in [8], 662 nM (active); in [13] it was 5260 nM (active); in assay [9] it was 4690 nM (active).
Consider `O=C(O)C1(Cc2cccc(Nc3nccs3)n2)CCC(Oc2cccc(Cl)c2F)CC1` (configuration not stated), for which the Potency is 166 nM (active) in assay [1]; 590 nM (active) in assay [3]; 74.3 nM (active) in assay [16]; 264 nM (active) in assay [11]; 935 nM (active) in [5]; 1320 nM (active) in assay [13]. For the same compound, the Potency in assay [14] is 23.5 nM (active). For the same compound, the Potency entry in assay [2], in [7] and in assay [12] was “inactive” in each case.
Regarding `CC1=C(CO)C(=O)O[C@@H]([C@@H](C)[C@H]2CC[C@H]3[C@@H]4C[C@H]5O[C@]56[C@@H](O)C=CC(=O)[C@]6(C)[C@@H]4CC[C@]23C)C1`, the Potency was 148 nM (active) in assay [1]; 235 nM (active) in assay [2]; 166 nM (active) in assay [3]; 209 nM (active) in [5]; 105 nM (active) in [6]; 662 nM (active) in [7]. The Potency in [12] was 418 nM (active); in [8], 132 nM (active); in assay [13] it was 372 nM (active); in assay [9], 148 nM (active). Also, the Potency entry in assay [16], in [10] and in assay [17] was “inactive” each time.
Turning to `Cc1ccc(CN2CCNCC2)cc1NC(=O)CNc1ccc(F)c(F)c1`, the Potency entry in assay [1], in assay [19], in [10], in assay [5], in [17] and in [7] was “inactive” throughout. Besides, the Potency result in [12], in [15], in assay [18] and in assay [9] was “inactive” in each case. For the same compound, the Potency in assay [2] was 3320 nM (active); in [8], 5900 nM (active).
With `Cc1nc2cnc3ccc(C#Cc4cccnc4)cc3c2n1-c1ccc(C(C)(C)C#N)cc1`, the Potency in [1] is 16.6 nM (active); in assay [2], 1660 nM (active); in assay [5], 148 nM (active); in [6], 83.3 nM (active); in [7], 935 nM (active); in assay [12] it was 166 nM (active). Further, the Potency is 26.4 nM (active) in assay [8] and 14.8 nM (active) in assay [9]. Also, in assay [10], the Potency entry was “inactive”.
With `COc1cc(C(=O)NS(=O)(=O)c2ccccc2C)ccc1Cc1cn(C)c2ccc(NC(=O)OC3CCCC3)cc12`, the Potency in assay [1] was 14800 nM (active); in assay [2], 16600 nM (active); in assay [3] it was 18700 nM (active); in assay [5], 16600 nM (active); in assay [12], 20900 nM (active); in assay [8], 8330 nM (active). The Potency in assay [13] is 26400 nM (active); in assay [9], 6620 nM (active). Besides, the Potency entry in [16], in assay [4] and in assay [17] was “inactive” throughout.
Regarding `NC(=O)c1c(OCc2c(F)cc(Br)cc2F)nsc1NC(=O)NCCCCN1CCCC1`, the Potency in assay [1] was 7430 nM (active); in assay [2], 20900 nM (active); in [11], 9350 nM (active); in assay [5] it was 26400 nM (active); in assay [7] it was 20900 nM (active); in assay [12] it was 16600 nM (active). For the same compound, the figures for the Potency in assay [8], in [13] and in assay [9] were 8330 nM (active), 18700 nM (active) and 7430 nM (active), respectively. In addition, the Potency entry in assay [19], in assay [16], in [10], in assay [4] and in assay [15] was “inactive” each time.
`Cc1nc(Nc2n[nH]c3c2CN(C(=O)N[C@H](CN(C)C)c2ccccc2)C3(C)C)c2sccc2n1`: the Potency in [1] was 33.2 nM (active); in assay [2], 1480 nM (active); in assay [3], 469 nM (active); in assay [16], 2640 nM (active); in assay [10], 105 nM (active); in assay [11], 13.2 nM (active). Besides, the Potency in assay [5] was 46.9 nM (active); in assay [6] it was 5.9 nM (active); in assay [7], 4180 nM (active); in assay [12], 1660 nM (active); in assay [8], 526 nM (active); in assay [13], 743 nM (active). Besides, the Potency in assay [9] was 105 nM (active).
